The values below come from the supplement of paper PMC10681739.

In the test the target is T1, ETS1 (UniProt P14921).
T1 sequence: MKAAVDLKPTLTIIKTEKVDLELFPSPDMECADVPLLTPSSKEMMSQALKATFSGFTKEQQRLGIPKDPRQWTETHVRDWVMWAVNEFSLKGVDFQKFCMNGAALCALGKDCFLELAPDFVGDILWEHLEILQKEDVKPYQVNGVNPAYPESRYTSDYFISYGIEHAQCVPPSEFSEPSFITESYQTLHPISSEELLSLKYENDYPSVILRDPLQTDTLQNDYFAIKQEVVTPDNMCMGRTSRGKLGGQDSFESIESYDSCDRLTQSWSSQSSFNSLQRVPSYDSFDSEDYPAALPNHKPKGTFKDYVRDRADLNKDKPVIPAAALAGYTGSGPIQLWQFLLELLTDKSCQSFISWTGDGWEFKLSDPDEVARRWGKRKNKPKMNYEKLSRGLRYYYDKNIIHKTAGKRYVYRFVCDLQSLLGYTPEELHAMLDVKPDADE
The experiment in a line: TF binding intensity (PBM fluorescence), negative control probe (arbitrary fluorescence units); higher = stronger binding. As for the experimental part: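 gcPBM negative-control 36-bp genomic probes lacking TF binding sites. Each was incubated with recombinant human ETS1 or RUNX1 alone and detected by antibody fluorescence. Values are medians over replicate spots (4 spots for the ETS1-RUNX1 arrays, 3 for the ETS1-ETS1 array). The probes sit in constant array flanks that are not printed.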
With “TCCTCTGGTCTCTAAACCACAGCCTCCACCAGCAAC (protein concentration 1 nM)”, the TF binding intensity worked out at 442.

The sequence “TTTTGGATGATGCAAACCGCGCAAAAGCAGCATTCA (protein concentration 1 nM)” yielded a TF binding intensity of 449.

Take “TACTGGGGAGTGAAAAGGACACATCTATCCTTATAT (protein concentration 10 nM)”: the TF binding intensity stood at 103.

“CTCTGTTACAAAGCTTCACTTCTTAAGAGAGGGCTG (protein concentration 10 nM)” came in with a TF binding intensity of 134.

As for “AGCTTTCCAAGTTTTTGTGGGCAACATCAACTGTTC (protein concentration 1 nM)”, the TF binding intensity came to 486.

Consider “AGAAAGGCATGTCTCCAGGCTCTAAAGAGGCAAAGG (protein concentration 10 nM)”, for which the TF binding intensity amounted to 117.

For the sequence “AGACAGAAAAAGCCACAGCCGAGCGCCCAGCTGTGG (protein concentration 10 nM)”, the TF binding intensity is 95.8.

“GTTAGAATGCAACCTTTTGACTTATATCTTTTCCCC (protein concentration 10 nM)”: the TF binding intensity was 140.

For “TGGCCTGGGAAAGAACCCACAGGCTTCTGGTTGCTG (protein concentration 1 nM)”, the TF binding intensity was 597.

The sequence “GGCATCTACCTCCCAGGAGCAAGCGGGAGACAGCCC (protein concentration 10 nM)” yielded a TF binding intensity of 134.

“AAAGGCATGTAATGAACACTAAAACCCAAGAACCTG (protein concentration 10 nM)” returned a TF binding intensity of 114.

On to “AGTTTCACTGCCCTAAAAATCCTCCGTGCGCCGCCT (protein concentration 10 nM)”, for which the TF binding intensity came out at 123.

Sequence “CTCTGCCCAGTTGGTTGTGGCTCTTCATTACTGTGG (protein concentration 1 nM)” gave a TF binding intensity of 512.

The sequence “ATACATACCTTTCACCCTCCATTGTGTGAGGCCCAG (protein concentration 10 nM)” had a TF binding intensity of 114.

With “ACCCTGAGCCCTCTCCCGCTCCCTGGGTCTCAGCCT (protein concentration 10 nM)”, the TF binding intensity turned out to be 98.1.

Consider “TAGTTAAGACCTCTTAAGTCATAATAATATTGCCTA (protein concentration 10 nM)”, for which the TF binding intensity worked out at 102.

On to “ATGGCATACTAAGTAGCCACAACATGCAAGATGGAC (protein concentration 1 nM)”, for which the TF binding intensity came to 440.

Take “ATAAGCCAATTTTTTTTACATTTATGAAATGAGAGA (protein concentration 10 nM)”: the TF binding intensity was 105.

In the case of “CAAGATCTCTAACCACACTCGTCTGTGGCACTTCTT (protein concentration 10 nM)”, the TF binding intensity came to 118.

Consider “GAGGGTCCCGGCTCTGCCGCAGGCGGGCGGGGCAGA (protein concentration 1 nM)”, for which the TF binding intensity came out at 339.

Take “GAAATATGACAAAAAACCCCTATCCTATGATAAGTC (protein concentration 10 nM)”: the TF binding intensity was determined as 146.

The sequence “CATAGTTGCACCTGGTCTACTTTGCTGTCAATTTGT (protein concentration 10 nM)” came in with a TF binding intensity of 126.

“CTGGGCCATTAACCTCAGCAGAAAAATGCTTTTTGC (protein concentration 10 nM)” gave a TF binding intensity of 97.6.

Regarding “GATAGACATATAAAAACCACAAAAATCAAAACTGCA (protein concentration 1 nM)”, the TF binding intensity worked out at 485.

Sequence “GAGCATCACAAGGTCAGAGGAGGGGGCGGCCAGGGT (protein concentration 10 nM)” returned a TF binding intensity of 240.

Regarding “TTGTTACACTCCACGCTTTAGCTATTTGTTGCTACT (protein concentration 10 nM)”, the TF binding intensity stood at 120.

The sequence “GGGGGTATAGGGGAGCAGTCCCATGTAGTAGTAGAA (protein concentration 10 nM)” showed a TF binding intensity of 172.

“AAATAAATTCTTGTCTGGGGCCGACATCTGTGTGGA (protein concentration 10 nM)” gave a TF binding intensity of 119.

Regarding “GCTATCTATTTTAATTAGCTAAGATTGCTATTAATA (protein concentration 10 nM)”, the TF binding intensity was found to be 106.

The sequence “AAACAAAGTAAGCTTTTAAGGACTCTGGTCAGAAAC (protein concentration 10 nM)” showed a TF binding intensity of 101.

For “ATATTCTCTTACATAACCACAGTACATTTATCAGCC (protein concentration 1 nM)”, the TF binding intensity turned out to be 573.

The sequence “GTTCATCATCTCTCGTCAAGATGATTAACGACATGG (protein concentration 10 nM)” displayed a TF binding intensity of 141.
